Data as given in PubChem BioAssay (EPA / NIEHS).
Results filed as inconclusive are left out. Calls of active or inactive are those of the source. Rule for the calls: active = hit-call score of the fitted dose curve at least 0.9, where 1 is the maximum; inconclusive = response in the unintended direction; inactive = score below 0.9.

Assay: ATG_XTT_Cytotoxicity: Cytotoxicity Assessment in the Attagene TRANS-FACTORIAL HepG2 Assay (AID 2283584);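 for AC50: cells exposed to compound for 24 h before reading; active means loss of viability signal versus DMSO baseline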
Experimental: ATG_XTT_Cytotoxicity is a cell-based, single-readout assay that uses HepG2, a human liver cell line, with measurements taken at 24 hours after chemical dosing in a 24-well plate.ATG_XTT_Cytotoxicity is one of one assay component(s) measured or calculated from the ATG_XTT_Cytotoxicity assay. It is designed to make measurements of cell number, a form of viability reporter, as detected with […] signals by XTT cytotoxicity assay technology.Data from the assay component ATG_XTT_Cytotoxicity was analyzed into 1 assay endpoint. This assay endpoint, ATG_XTT_Cytotoxicity, was analyzed in the positive analysis fitting direction relative to DMSO as the negative control and baseline of activity. Using a type of viability reporter, loss-of-signal activity can be used to understand changes in the viability. Furthermore, this assay endpoint can be referred to as a primary readout, because the performed assay has only produced 1 assay endpoint. To generalize the intended target to other relatable targets, this assay endpoint is annotated to the cell cycle intended target family, where the subfamily is cytotoxicity.
Human liver HepG2 cells are transiently transfected with multiple reporter transcription units (MRTUs) in 6-well plates using FuGene 6 reagent (Roche; 3 ml FuGene/1 mg DNA). The MRTU constructs are regulated by a cis-regulating element (promoter). […] A major difference between the CIS and TRANS system is that in CIS activities of endogenous TFs are measured, whereas the TRANS assay evaluates changes in activities of exogenous, chimeric NR-Gal4 proteins. […] At the end of 24 hour incubation, total RNA was isolated using TriZol reagent (Invitrogen). The isolated RNA is then reverse-transcribed using oligo(dT) primer and Mo-MLV reverse transcriptase (Invitrogen) with DNAse I (Ambion) treatment for 30 min. The one-tenth of the produced cDNA was amplified by PCR using Taq DNA polymerase (Invitrogen) and two reporter sequence-specific primers. The PCR products were fluorescently labeled by primer extension with 6-arboxyfluorescein (6-FAM) 5'-labeled reporter sequence-specific primer (2 min at 95 C, 20 s at 68 C and 10 min at 72 C) and these products were digested with 5U of HpaI (New England Biolabs) for 2h at 37 C. The fragments were purified using Qiaquick PCR columns (Qiagen), analyzed on an ABI 3130xL genetic analyzer (Applied Biosystems) with peak positions identified by using a set of X-rhodamine (ROX)-labeled MapMarker1000 molecular weight standards (BioVentures). The raw capillary electrophoresis data was processed using Attagraph software (Attagene).

Compound | outcome | AC50
Oc1cccc2ccccc12 | inactive | 
OCCN(CCO)c1cccc(Cl)c1 | inactive | 
O=C(O)/C=C/C(=O)O | inactive | 
Clc1ccc(Sc2cc(Cl)c(Cl)cc2Cl)cc1 | inactive | 
C=CCOC(=O)C(=C)C | inactive | 
CCCC(=O)OC/C=C(\C)CCC=C(C)C | inactive | 
c1cc[c]([Bi]([c]2ccccc2)[c]2ccccc2)cc1 | inactive | 
Nc1ccc(S(=O)(=O)Nc2cnc3ccccc3n2)cc1 | inactive | 
c1cc(N(CC2CO2)CC2CO2)ccc1Cc1ccc(N(CC2CO2)CC2CO2)cc1 (stereo not given) | inactive | 
CC(=O)c1nccs1 | inactive | 
COC(=O)CCSCCC(=O)OC | inactive | 
CC(C)(C)NC(=O)[C@@H]1CN(Cc2cccnc2)CCN1C[C@@H](O)C[C@@H](Cc1ccccc1)C(=O)N[C@H]1c2ccccc2C[C@H]1O | inactive | 
O=[N+]([O-])c1ccccc1C(F)(F)F | inactive | 
C=CN1CCCCCC1=O | inactive | 
N#CCN(CC#N)CCN(CC#N)CC#N | inactive | 
CCc1cc(C(N)=S)ccn1 | inactive | 
CC1(C)S[C@@H]2[C@H](NC(=O)[C@H](N)c3ccccc3)C(=O)N2[C@H]1C(=O)O | inactive | 
CC(=O)CCc1ccccc1 | inactive | 
O=C(Oc1ccccc1)c1ccccc1 | inactive | 
CCCCCCCCCC/C=C/C1CC(=O)OC1=O (stereo not given) | inactive | 

Compound | outcome | AC50
Nc1nnc(-c2ccc([N+](=O)[O-])o2)o1 |  | 159 µM (active)
COC(=O)c1ccccc1 | inactive | 
CCOc1ccc2c(c1)C(C)CC(C)(C)N2 (stereo not given) | inactive | 
CCCCCCCC#N | inactive | 
O=C(C(=O)c1ccccc1)c1ccccc1 | inactive | 
CCCCCCCCCCCCCCCCCC[N+](C)(C)C | inactive | 
CCCCCCC1CCCC(=O)O1 (stereo not given) | inactive | 
CNC(=C[N+](=O)[O-])NCCSCc1csc(CN(C)C)n1 | inactive | 
COCCCN | inactive | 
C[Si](C)(C)O[Si](C)(C)O[Si](C)(C)C | inactive | 
CCCCCC1CCCC(=O)O1 (stereo not given) | inactive | 
COc1cccc(OC)c1C(=O)O | inactive | 
CC(C)CC(=O)O | inactive | 
O=C(CC(C(=O)OC1CCCCC1)S(=O)(=O)O)OC1CCCCC1 (stereo not given) | inactive | 
CCC(C)C1N=C(C)C(C)S1 (stereo not given) | inactive | 
CO[Si](CCCNCCN)(OC)OC | inactive | 
CC/C=C\CCO | inactive | 
CC[N+](CC)(CC(=O)Nc1c(C)cccc1C)Cc1ccccc1 (tested in a mixture with another compound) | inactive | 
CN(C)c1ccc(C(c2ccccc2)c2ccc(N(C)C)cc2)cc1 | inactive | 
CC/C=C\CC1=C(C)CCC1=O | inactive | 
